Measured values as given in the supplement of paper PMC11732987, “Enantioselective OTUD7B fragment discovery through chemoproteomics screening and high-throughput optimisation” (Communications Chemistry, 2025).

What was measured:
Experiment in all cases: log2 ratio of Biotin-Ahx-Ub-VS probe labelling (fragment/DMSO); higher = less target engagement (more negative = stronger competition), active = hit call of the paper (q ≤ 0.05, log2 ratio ≤ -1)
Details in all cases: compound concentration: 200 uM; treatment time: 3 h
ALG13 = target: T1, ALG13 (UniProt Q9NP73)
T1 sequence (whole entry): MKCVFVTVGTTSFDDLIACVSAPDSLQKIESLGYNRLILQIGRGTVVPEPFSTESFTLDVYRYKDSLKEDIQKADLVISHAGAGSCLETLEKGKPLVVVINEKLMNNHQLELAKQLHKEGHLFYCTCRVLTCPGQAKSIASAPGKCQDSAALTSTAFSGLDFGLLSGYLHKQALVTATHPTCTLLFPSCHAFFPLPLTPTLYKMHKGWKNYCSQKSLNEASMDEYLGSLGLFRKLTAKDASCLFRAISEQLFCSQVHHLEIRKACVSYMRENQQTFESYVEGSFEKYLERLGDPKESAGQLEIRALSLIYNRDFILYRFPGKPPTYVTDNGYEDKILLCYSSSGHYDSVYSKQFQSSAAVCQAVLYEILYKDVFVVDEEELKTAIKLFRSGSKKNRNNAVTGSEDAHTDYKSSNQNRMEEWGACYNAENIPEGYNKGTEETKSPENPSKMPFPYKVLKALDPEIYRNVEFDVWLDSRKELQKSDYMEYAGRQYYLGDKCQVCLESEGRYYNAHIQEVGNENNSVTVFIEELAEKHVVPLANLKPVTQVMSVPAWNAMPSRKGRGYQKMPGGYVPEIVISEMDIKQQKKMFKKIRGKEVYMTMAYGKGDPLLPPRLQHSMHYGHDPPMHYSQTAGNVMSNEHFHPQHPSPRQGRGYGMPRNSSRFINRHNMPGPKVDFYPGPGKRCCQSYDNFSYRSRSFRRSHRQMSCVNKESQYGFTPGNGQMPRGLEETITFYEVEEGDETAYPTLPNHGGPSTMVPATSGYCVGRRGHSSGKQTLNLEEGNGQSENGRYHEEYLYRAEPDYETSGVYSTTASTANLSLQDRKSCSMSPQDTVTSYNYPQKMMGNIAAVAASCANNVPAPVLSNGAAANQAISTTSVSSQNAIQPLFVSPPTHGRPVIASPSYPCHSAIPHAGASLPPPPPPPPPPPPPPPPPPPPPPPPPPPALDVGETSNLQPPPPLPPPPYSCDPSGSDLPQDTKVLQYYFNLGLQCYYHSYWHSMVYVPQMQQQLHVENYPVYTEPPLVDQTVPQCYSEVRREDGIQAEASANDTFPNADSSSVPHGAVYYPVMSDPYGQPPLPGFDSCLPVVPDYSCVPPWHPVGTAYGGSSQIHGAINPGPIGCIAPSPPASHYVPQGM
How it was run: (§1)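 Fragment (200 µM) or vehicle was incubated for 3 h with triplicate HEK293T lysate samples of 495 µg, which were then treated with Biotin-Ahx-Ub-VS at 0.5 µM final for 1 h. Labelled DUBs were enriched on NeutrAvidin, digested with LysC and trypsin, and analysed by diaPASEF LC-MS/MS. Values are average log2 fragment/vehicle ratios from an unpaired t-test on global-median-normalised Spectronaut label-free quantities, using proteins with ≥2 unique peptides.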

ATXN3 = ATXN3 (UniProt P54252)
How it was run: as §1

BAP1 = target: T2, BAP1 (UniProt Q92560)
T2 sequence (whole entry): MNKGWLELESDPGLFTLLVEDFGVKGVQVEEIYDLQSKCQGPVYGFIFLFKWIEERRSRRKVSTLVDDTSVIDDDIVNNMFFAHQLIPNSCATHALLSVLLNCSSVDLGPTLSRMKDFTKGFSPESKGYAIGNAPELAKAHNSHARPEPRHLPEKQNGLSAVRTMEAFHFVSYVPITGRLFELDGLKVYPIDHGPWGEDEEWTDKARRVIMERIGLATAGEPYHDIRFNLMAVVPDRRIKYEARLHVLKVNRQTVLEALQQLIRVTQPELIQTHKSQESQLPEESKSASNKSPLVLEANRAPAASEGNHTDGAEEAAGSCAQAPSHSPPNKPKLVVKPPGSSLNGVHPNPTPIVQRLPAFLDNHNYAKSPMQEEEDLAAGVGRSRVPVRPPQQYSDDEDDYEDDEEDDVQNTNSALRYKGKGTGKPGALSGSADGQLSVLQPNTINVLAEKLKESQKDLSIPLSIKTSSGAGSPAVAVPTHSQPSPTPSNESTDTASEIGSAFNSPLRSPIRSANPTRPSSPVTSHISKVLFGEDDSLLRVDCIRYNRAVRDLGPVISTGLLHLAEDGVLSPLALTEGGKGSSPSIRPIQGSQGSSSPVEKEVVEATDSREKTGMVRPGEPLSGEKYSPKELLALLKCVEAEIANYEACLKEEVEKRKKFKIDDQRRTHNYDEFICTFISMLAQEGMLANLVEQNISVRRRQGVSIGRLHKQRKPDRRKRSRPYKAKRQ
How it was run: as §1

EIF3F = EIF3F (UniProt O00303)
How it was run: as §1

EIF3H = EIF3H (UniProt O15372)
How it was run: as §1

FAM105A = target: T3, FAM105A (UniProt Q9NUU6)
T3 sequence (whole entry): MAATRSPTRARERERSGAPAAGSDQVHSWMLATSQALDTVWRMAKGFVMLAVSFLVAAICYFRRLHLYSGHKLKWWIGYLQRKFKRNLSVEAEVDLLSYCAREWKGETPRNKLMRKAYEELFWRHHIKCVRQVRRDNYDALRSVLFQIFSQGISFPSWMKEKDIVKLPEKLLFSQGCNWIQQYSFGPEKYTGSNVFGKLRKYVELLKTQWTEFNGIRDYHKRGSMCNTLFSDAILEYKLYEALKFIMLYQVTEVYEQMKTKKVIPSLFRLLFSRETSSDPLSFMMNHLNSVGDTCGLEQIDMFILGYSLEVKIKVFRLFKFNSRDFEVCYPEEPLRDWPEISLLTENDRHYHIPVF
How it was run: as §1

OTUB1 = OTUB1 (UniProt Q96FW1)
How it was run: as §1

OTUD4 = target: T4, OTUD4 (UniProt Q01804)
T4 sequence (whole entry): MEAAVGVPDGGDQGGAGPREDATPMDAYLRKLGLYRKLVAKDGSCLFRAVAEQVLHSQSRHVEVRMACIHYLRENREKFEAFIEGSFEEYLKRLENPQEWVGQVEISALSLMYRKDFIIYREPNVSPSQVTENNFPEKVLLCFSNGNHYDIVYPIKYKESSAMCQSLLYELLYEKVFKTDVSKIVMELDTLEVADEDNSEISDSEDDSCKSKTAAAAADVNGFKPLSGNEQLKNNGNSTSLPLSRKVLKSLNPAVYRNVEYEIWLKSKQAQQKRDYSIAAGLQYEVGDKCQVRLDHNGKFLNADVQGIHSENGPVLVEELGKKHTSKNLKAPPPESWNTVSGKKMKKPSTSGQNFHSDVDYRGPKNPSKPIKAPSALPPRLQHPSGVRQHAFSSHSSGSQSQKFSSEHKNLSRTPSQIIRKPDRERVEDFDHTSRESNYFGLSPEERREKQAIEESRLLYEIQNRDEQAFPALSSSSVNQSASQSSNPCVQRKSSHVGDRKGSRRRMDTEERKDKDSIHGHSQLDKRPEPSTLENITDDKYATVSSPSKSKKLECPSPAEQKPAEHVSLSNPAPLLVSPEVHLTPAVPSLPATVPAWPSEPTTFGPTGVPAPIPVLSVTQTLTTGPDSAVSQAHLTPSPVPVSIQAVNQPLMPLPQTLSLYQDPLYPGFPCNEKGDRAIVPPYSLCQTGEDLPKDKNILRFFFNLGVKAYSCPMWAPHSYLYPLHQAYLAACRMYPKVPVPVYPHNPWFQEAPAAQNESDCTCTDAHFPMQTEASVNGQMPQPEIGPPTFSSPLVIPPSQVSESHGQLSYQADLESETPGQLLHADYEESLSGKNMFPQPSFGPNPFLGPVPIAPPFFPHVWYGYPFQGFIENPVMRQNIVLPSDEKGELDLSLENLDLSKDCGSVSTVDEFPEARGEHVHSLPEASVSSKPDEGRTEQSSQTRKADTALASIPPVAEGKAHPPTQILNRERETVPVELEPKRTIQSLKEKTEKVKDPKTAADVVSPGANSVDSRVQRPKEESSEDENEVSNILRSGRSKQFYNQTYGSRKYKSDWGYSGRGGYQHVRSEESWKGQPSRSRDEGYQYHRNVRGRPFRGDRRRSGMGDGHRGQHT
How it was run: as §1

OTUD5 = target: T5, OTUD5 (UniProt Q96G74)
T5 sequence (whole entry): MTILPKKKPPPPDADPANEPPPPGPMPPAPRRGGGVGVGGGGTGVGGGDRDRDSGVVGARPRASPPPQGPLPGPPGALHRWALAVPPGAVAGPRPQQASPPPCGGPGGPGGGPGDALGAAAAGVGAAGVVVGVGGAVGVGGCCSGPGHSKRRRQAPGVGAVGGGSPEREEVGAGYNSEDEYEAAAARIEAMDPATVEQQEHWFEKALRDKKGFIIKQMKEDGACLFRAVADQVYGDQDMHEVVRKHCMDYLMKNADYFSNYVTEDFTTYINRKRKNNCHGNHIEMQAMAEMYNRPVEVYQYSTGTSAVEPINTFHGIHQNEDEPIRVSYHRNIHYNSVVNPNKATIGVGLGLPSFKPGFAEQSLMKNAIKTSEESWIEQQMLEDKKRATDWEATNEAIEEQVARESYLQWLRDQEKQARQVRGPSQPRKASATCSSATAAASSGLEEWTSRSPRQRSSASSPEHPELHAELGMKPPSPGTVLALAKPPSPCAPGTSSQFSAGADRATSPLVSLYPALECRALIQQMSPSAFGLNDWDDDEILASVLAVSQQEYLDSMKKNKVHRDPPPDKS
How it was run: as §1

Measured: log2 ratio of Biotin-Ahx-Ub-VS probe labelling

Sequence of ATXN3 (P54252 whole entry): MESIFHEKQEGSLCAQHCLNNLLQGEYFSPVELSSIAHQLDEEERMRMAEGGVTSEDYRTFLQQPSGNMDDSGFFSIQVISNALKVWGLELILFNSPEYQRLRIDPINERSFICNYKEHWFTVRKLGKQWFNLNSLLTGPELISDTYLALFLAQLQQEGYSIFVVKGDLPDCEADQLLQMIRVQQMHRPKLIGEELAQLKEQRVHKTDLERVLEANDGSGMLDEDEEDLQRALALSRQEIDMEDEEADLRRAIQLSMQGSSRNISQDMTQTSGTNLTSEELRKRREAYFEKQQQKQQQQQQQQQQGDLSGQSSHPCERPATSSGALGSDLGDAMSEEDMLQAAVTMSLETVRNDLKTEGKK
Sequence of OTUB1 (Q96FW1 whole entry): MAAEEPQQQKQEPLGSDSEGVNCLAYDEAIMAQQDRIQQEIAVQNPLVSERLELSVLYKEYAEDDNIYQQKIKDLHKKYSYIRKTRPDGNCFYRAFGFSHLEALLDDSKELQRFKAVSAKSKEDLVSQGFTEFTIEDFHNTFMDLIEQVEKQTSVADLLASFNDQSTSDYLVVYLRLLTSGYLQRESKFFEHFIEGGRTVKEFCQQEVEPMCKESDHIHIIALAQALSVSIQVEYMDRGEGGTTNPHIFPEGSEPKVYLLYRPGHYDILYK
Sequence of EIF3F (O00303 whole entry): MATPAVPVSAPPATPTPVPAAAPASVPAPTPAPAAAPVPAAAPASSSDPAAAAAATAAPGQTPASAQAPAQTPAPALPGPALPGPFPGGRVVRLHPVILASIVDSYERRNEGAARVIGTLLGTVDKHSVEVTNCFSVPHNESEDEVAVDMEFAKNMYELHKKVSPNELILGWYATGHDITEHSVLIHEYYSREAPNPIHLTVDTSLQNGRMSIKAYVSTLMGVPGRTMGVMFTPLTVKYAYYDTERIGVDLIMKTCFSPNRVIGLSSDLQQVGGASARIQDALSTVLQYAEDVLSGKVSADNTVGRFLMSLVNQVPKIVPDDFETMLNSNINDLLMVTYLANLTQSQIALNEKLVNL
Sequence of EIF3H (O15372 whole entry): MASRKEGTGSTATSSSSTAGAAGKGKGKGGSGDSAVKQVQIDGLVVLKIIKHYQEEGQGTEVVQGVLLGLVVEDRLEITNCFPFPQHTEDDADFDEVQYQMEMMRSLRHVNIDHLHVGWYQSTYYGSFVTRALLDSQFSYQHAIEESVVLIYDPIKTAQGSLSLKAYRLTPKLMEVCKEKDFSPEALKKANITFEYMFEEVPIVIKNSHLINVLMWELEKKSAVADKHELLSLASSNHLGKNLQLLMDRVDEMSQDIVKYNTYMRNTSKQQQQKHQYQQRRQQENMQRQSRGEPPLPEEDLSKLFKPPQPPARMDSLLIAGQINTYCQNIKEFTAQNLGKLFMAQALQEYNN

CN(Cc1nc2ccccc2[nH]1)C(=O)CCl.Cl
inactive: ALG13 0.0974 | ATXN3 -0.483 | BAP1 -0.482 | EIF3F -0.447 | EIF3H 0.225 | FAM105A -0.213 | OTUB1 -0.189 | OTUD4 0.0195 | OTUD5 -0.483
